Measurements from the supplement of paper PMC3334620.
The full ranking holds about 33,000 sequences; the median of “E-score (-0.5 to 0.5)” is about -8e-05, and the highest 2% start at about 0.23. This excerpt belongs to a sample that is enriched for the highest values.

The sequences below were run against T1, Nrg2 (UniProt P38082) (assay: PBM E-score (8-mer binding enrichment) (E-score (-0.5 to 0.5)); higher = stronger / more preferred TF binding). Conditions: protein concentration: 100 nM; construct: GST-full length.
T1 sequence: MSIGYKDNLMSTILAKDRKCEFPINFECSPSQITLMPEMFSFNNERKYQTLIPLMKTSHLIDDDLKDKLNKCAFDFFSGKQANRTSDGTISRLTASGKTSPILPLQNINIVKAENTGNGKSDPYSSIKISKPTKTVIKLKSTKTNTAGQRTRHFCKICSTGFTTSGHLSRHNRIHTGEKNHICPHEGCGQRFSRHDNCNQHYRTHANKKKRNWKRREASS
Outline: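 Full-length yeast transcription factors or their DNA-binding domains, GST-tagged and expressed with PURExpress, were applied at about 100-200 nM to universal all-10-mer Agilent arrays. These arrays had been made double-stranded by primer extension on fresh or once-stripped slides. Detection used fluorescent anti-GST, normalisation used masliner, and E-scores for ungapped eight-base words pooled with reverse complements came from the Universal PBM Analysis Suite.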

Sequence | PBM E-score
AACGCGCT | 0.123
CGCAATAC | 0.231
CTATCCGA | -0.04
GATAGCAA | 0.0872
AGGTTTCC | -0.0376
GGCAGAAA | 0.286
AACCCGCA | 0.0835
ATCAATAC | 0.136
ACAGAGAC | 0.00483
AGATACTC | 0.1
CCTAACGA | -0.038
AGGCTAGC | -0.223
TAGTATCA | 0.283
ACTAGTAG | 0.0854
GTGCAGCA | -0.172
ACCTCAAC | 0.0405
ATATCTTG | 0.0388
ATCAAAAA | 0.237
AAAGTTGG | 0.132
TAAATGGA | -0.0213
ACCGACAA | 0.0162
AACGTCAC | -0.00893
CAATATAA | 0.212
GTCTCTCA | -0.0103
AATACAAG | 0.296

Sequence | PBM E-score
GCGGTCCA | -0.159
GGCGCGAC | 0.149
AAACAATG | 0.0814
ACGAACGC | 0.267
AATGCTGC | 0.0363
AAGGGTAC | 0.165
GCAAGTGA | -0.0727
TACCTGAA | 0.0117
CATCTCAA | -0.0442
GAATTATA | 0.0673
GCCGTACC | -0.0541
CCGGAACA | -0.0209
TGAGGACA | 0.0644
ATGGTGTA | -0.0203
TCGCCGAA | -0.124
CTCATAGA | -0.061
AAAACGGC | 0.112
AGCCGCCC | -0.0653
GTCATTAA | 0.25
TATGAGCA | -0.127
GGACCCGA | 0.0929
ATTTCCCA | 0.153
AGTGCTGA | -0.0594
AGCGCACA | 0.137
CAGGGTCA | 0.0802

Sequence | PBM E-score
ATTTAGTC | 0.0158
CGGACGAC | -0.061
ATACTGTG | -0.0451
TACCACAA | 0.0795
GAATGATC | -0.0614
GCGCAGAC | 0.0533
AAGGAAAC | -0.128
AGGCATAT | -0.0234
CGGGCTAG | -0.0659
ATTCGGGC | -0.044
CCCTGGAG | 0.05
CTCGGCAC | 0.0273
ACCCTAAC | 0.116
AAATGATA | 0.225
GAGGGACC | 0.0355
GTCCAGTA | -0.0597
ACGAGGAC | -0.0285
TCATTAAA | 0.35
ATGAAGTA | 0.0961
TGTGAACA | -0.0105
ATTAGTTA | 0.268
CACCCTGA | 0.201
ACGATACA | -0.0148
ATAATTAA | 0.264
ATATGGAT | 0.247

Sequence | PBM E-score
GCGCGATA | 0.254
ACGAACCC | -0.00702
AGCGCGTC | -0.0322
CCCGACCG | -0.0769
AACATAAT | 0.248
CTAAACCC | -0.0134
TCGACAGA | -0.105
CGCGGTTC | 0.0879
GAAAAATC | 0.099
CCCCTGGA | 0.0369
ACGTGGCT | -0.0848
GACAGCCC | -0.099
CAGGTCTA | -0.0487
AATATTAC | 0.14
CGGTTGAA | 0.101
GGAACTCC | 0.0233
ACGAATAG | 0.0297
CATCCACA | 0.0702
AACAAGGT | 0.0681
GCGTCGTA | 0.0775
AATTTGAC | 0.127
CATCAGCG | -0.213
TACCCTAA | 0.107
GGGGACTA | -0.0994
TAGAACAA | -0.00331

Sequence | PBM E-score
CAAAGCAA | 0.265
CTACTGAG | -0.00592
ATTAGTAC | 0.14
CTATACTA | 0.111
ACCCTCCC | 0.255
TATCCGAA | -0.0137
CGCGGGGC | 0.0564
ATACCGGA | -0.222
CTCTATAC | -0.0911
ACCCTTAG | 0.123
TAATACAA | 0.235
CCAATACC | 0.0351
AACCCTAG | 0.0468
GCGAGTAA | 0.198
AATAATTA | 0.286
AGTTAAGA | 0.0745
CCGCCCCC | -0.406
ATACAAAT | 0.173
GGCGCTAA | -0.0159
ACCAGAAG | -0.134
ATATAAAA | 0.0793
CTTTGTTC | 0.0376
ATTATTCA | 0.23
AAGTACTC | -0.0318
GCTCATTA | -0.058

Sequence | PBM E-score
AGGCTTGC | -0.173
GACAGACA | 0.248
AAGGTTTG | 0.0916
AGGGGATC | 0.0237
ACGCGATC | 0.146
ATCTGCGA | 0.0624
GCTAAGAA | -0.103
CAAATATA | 0.03
AACCTCGA | 0.0566
CCCGAACG | -0.0859
GGCGTCGA | 0.148
CGTATTTA | 0.248
AGGGTCGC | 0.243
GGATTCGA | -0.0125
GGAACAAC | 0.133
AGCAATAC | 0.12
CCGCGCGC | 0.236
GAATAATA | 0.238
AATCGCGG | 0.162
GGCAATTA | 0.103
AAAATGGG | -0.0403
ATGGGGTC | 0.299
CATTGGCC | -0.0708
ACGGTCCC | -0.00846
TATACTGA | 0.261

Sequence | PBM E-score
CCCCTAGA | 0.117
ATTGCAGC | 0.0702
TATCCCAA | -0.005
CTAAACCA | -0.179
ACTGTATC | -0.0153
ATTAATCA | 0.171
CGGAACCA | 0.294
ATGAGAGC | 0.00785
GGTGGGGA | 0.265
CCCTCATC | -0.0723
ATATAAAC | 0.255
GGCAGAAC | 0.088
AGGAGCAC | 0.0739
GGAGAGGA | -0.215
CATCAGGC | -0.00739
ACCCTTCT | -0.104
GTTTAATA | 0.198
TAATATTA | 0.322
CATGGTCC | 0.0356
AACCTCTA | -0.1
GCTCGAGC | 0.24
AATATAAA | 0.233
GATTAGAC | 0.0407
GAACTGCA | 0.0913
TTAATTAA | 0.198

Sequence | PBM E-score
AGCCTACG | 0.0365
CGGCGCGC | 0.256
AATCTTAA | 0.0405
AACCTGAA | -0.178
ATTAATTC | 0.229
ATAGGGAC | 0.139
CAGTATCA | -0.0774
ATAAATTA | 0.316
ACAGTTCG | 0.103
ATATTAAG | 0.0738
AGCAACTC | -0.0833
CGGAGATA | 0.0572
AGTGCAAG | 0.156
ACTTGAGC | -0.295
CGAGCGAG | 0.249
ATATATGA | 0.0746
AGCGCACT | -0.0126
AGAAACTG | 0.0813
CCGAACAA | 0.0547
ATCATAAG | -0.085
GACAGTGA | 0.0197
AGGCCCCT | 0.0783
CTCGCGAG | 0.257
GAGCGACC | -0.168
AGTCATAT | 0.0126

Sequence | PBM E-score
ATAAATAC | 0.283
GACATTGC | -0.0455
CTTTAGTA | -0.00347
CGACGGTA | 0.0706
GGCTAGCC | -0.297
CAGGCGCG | 0.231
TAAATATA | 0.144
GGGTCCAC | 0.301
AAATAGAC | 0.165
CGACCCTA | 0.109
CAAATGGA | -0.0362
ATCCCTGG | 0.302
ACCGCCAC | -0.117
ATGCATCA | 0.229
GAATATAA | 0.12
ATCGGCTC | -0.0282
ACGCCCCA | 0.179
ATTAAAAC | 0.241
AATGAAGG | 0.0439
ACGAACGA | 0.0396
GATCCAAA | 0.284
AATCAGGG | 0.0765
AAAATATA | 0.00189
ACAAGAAC | 0.262
AAACAAAA | 0.0254

Sequence | PBM E-score
AAATCCAT | 0.266
AACCTATG | -0.101
AAAGCAAA | 0.102
CGTTAAAC | 0.0981
AAATATTG | 0.204
CCAACCTA | -0.118
GAAGGGTC | 0.0665
CCAGGGGC | 0.0624
ATTGGTCA | 0.0477
AACCCCAG | 0.237
CTCTAGCC | -0.283
ATCGCGAA | 0.268
GACTGAAA | 0.0848
AAAGGGTG | 0.00635
GCGCGCAC | 0.165
GCCCAAGC | 0.106
CGGGATGC | -0.163
CAGTACTC | -0.171
GTTTACGA | -0.00773
GCCGAAAA | 0.239
GACAAGGA | 0.0442
ACCCCTAT | 0.256
AATGGCCA | -0.0344
CTATTCAA | 0.0974
CGGGTCGC | -0.0689

Sequence | PBM E-score
AATAGGAC | 0.0448
AATATTCC | 0.233
ACGCGCGG | 0.192
CTAAGGAA | 0.0506
GCTCGACC | -0.0125
AATTAGTA | 0.23
ATATTATG | 0.304
AAAACCAT | 0.137
ACGCCTGG | -0.123
AGAATACC | 0.191
GGCGGGGA | 0.249
CAAAACCC | 0.222
TCCTGAAA | -0.0476
AGCCTGTG | -0.118
CAGGGGCC | 0.191
CTATAAAC | -0.086
GTTCGAAC | 0.233
CATACATA | 0.219
TCACTAAA | 0.099
AGATACAG | 0.136
GGCTGTTA | -0.00387
CACGCCTA | -0.227
CACCTGTC | 0.0208
ACCCTGGG | 0.328
AATGCAAT | -0.287

Sequence | PBM E-score
GGACCCCC | -0.144
CGCCCGCC | 0.085
ATCTCTCC | 0.0215
AAAAGCGG | -0.12
ACAGGGAG | -0.147
CACGCGGA | 0.234
ACCTCGAG | 0.281
CACAGGGA | 0.139
GGCTGCCA | -0.173
GGGGACCA | 0.0565
CTTCGCGA | 0.0778
GAAATGCA | 0.055
CTTAGTAA | 0.0233
CTCTCTTA | -0.0805
CAGCGCGC | 0.21
CTATCTAC | 0.00786
AACGGCAT | 0.23
GACAGGGA | 0.252
TACCATCA | -0.169
CCCACAAA | 0.247
CCAGGGTC | 0.392
ACGGACCG | -0.252
GACAAAAC | 0.274
AGGGTCTC | 0.308
GCAGTGGC | -0.173

Sequence | PBM E-score
AGGCTTTG | -0.058
ACGAAACA | 0.0539
GAGTCTGA | -0.0871
AGAAGTAC | -0.0369
AGTAGATC | -0.0113
CCCTGAAG | 0.208
ACCCCCTA | -0.391
AAGTCTAT | -0.0746
CGGGTCTA | -0.0249
AGATTCCG | 0.101
GCTAACCA | -0.172
ACCGCATC | 0.159
ATGCGCGA | 0.00379
CGGGTGCA | -0.0669
CTATTTCA | 0.164
ATATCGAT | 0.213
CAGAGCTG | -0.0821
AAATTGCT | -0.0593
AAAGGGCG | 0.0812
CTCATCCC | -0.234
CCACCAGA | 0.0154
CAGTAATA | 0.161
ACGCGGTA | -0.152
AATATATG | 0.225
AATATTAG | 0.256

Sequence | PBM E-score
TAGGGATA | 0.134
AACGGATG | -0.00493
CGAACAAA | 0.279
ACAATACC | 0.291
CGCGCTGA | 0.0409
GCCGCATA | 0.231
CAATCCAC | -0.0677
GAGAAAGC | 0.0912
AAAACGCC | 0.0808
AATAATAT | 0.283
GCGCGGTA | 0.271
ATTAATTG | 0.142
TGCATGCA | 0.233
GGACATCA | 0.0631
GTAAGATA | 0.0912
GGACGTCA | 0.00109
AACGGTCT | -0.127
CACGCGCA | -0.0169
CGCCAAAA | 0.119
